Measurements taken from PubChem BioAssay (NCI).
About 83,000 compounds went through this panel and 20% of them were active in at least one assay; those are over-represented in the sample as a whole.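 Cell lines were cultured in 96-well plates, exposed to a single compound concentration, and assessed for percent growth 48 hours later.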 Values without a mark were called inactive. Activity calls are given as the source filed them. How the source made its calls: active means growth percent below 10; inactive means the rest.

How the values were obtained:
Experiment in all cases: NCI-60 one-dose screen, 48 h (100 = growth as untreated, 0 = no growth, -100 = all killed)
Settings in all cases: 10 µM unless noted
NCI-H23 lung = test system: NCI-H23 lung
NCI-H226 lung = test system: NCI-H226 lung
NCI-H322M lung = test system: NCI-H322M lung
HOP-62 NSCLC = test system: HOP-62 NSCLC
NCI-H522 lung = test system: NCI-H522 lung
A549/ATCC NSCLC = test system: A549/ATCC NSCLC
786-0 renal = test system: 786-0 renal
DU-145 prostate = test system: DU-145 prostate
K-562 leukemia = test system: K-562 leukemia
MALME-3M melanoma = test system: MALME-3M melanoma
MDA-MB-231 breast = test system: MDA-MB-231 breast
RXF 393 renal = test system: RXF 393 renal
SF-268 CNS = test system: SF-268 CNS
SF-295 CNS = test system: SF-295 CNS
SF-539 CNS = test system: SF-539 CNS
UACC-257 melanoma = test system: UACC-257 melanoma
M14 melanoma = test system: M14 melanoma
COLO 205 colon = test system: COLO 205 colon
HOP-92 NSCLC = test system: HOP-92 NSCLC

| SMILES | growth (NCI-H23 lung) [%] | growth (NCI-H226 lung) [%] | growth (NCI-H322M lung) [%] | growth (HOP-62 NSCLC) [%] | growth (NCI-H522 lung) [%] | growth (A549/ATCC NSCLC) [%] | growth (786-0 renal) [%] | growth (DU-145 prostate) | growth (K-562 leukemia) [%] | growth (MALME-3M melanoma) [%] | growth (MDA-MB-231 breast) [%] | growth (RXF 393 renal) [%] | growth (SF-268 CNS) [%] | growth (SF-295 CNS) | growth (SF-539 CNS) | growth (UACC-257 melanoma) [%] | growth (M14 melanoma) | growth (COLO 205 colon) [%] | growth (HOP-92 NSCLC) [%] |
| --- | --- | --- | --- | --- | --- | --- | --- | --- | --- | --- | --- | --- | --- | --- | --- | --- | --- | --- | --- |
| COc1ccc(/C(C)=N/NC(=O)c2ccc(S(C)(=O)=O)cc2)cc1OC | 104 | 95.5 | 96.5 | 85.5 | 104 | 96.5 | 94.2 | 95.7% | 69.5 | 98.1 | 103 | 114 | 102 | 98.3% | 99.1% | 96.3 | 97.4% | – | – |
| c1ccc(-c2nnn(-c3ccccc3)n2)cc1 | 105 | 91.4 | 100 | 95.8 | – | 99.7 | 104 | 127% | 89.1 | 115 | 84.6 | 102 | 109 | 106% | 105% | 103 | 109% | – | – |
| COc1cc(CN(c2ccc(C)cc2)C2OC(=O)c3ccccc32)cc(OC)c1OC (stereo unspecified) | 29 | 20.1 | 60.2 | 24.8 | 31.7 | 30.5 | 28.9 | 25% | – | 63.4 | 64.6 | 22.3 | 34.1 | 16.8% | 5.91% (active) | 94.2 | -10% (active) | – | – |
| CN1C2CCC1/C(=C\c1ccc(F)cc1)C(=O)/C2=C/c1ccc(F)cc1 | 47.9 | 55.6 | 50.3 | 76.7 | 34.4 | 36.6 | 43.8 | 9.38% (active) | 16.2 | 61.7 | 53.7 | 66.2 | 63 | 72% | 73.6% | 25.8 | 41.2% | 14.8 | – |
| CCCCCCCC/C=C/CCCCCCCC1=NC(C)(C)CN1c1ccccc1 | 89.1 | 99 | 116 | 100 | 65.1 | 91.6 | 81.8 | 97.2% | 65.9 | 115 | 103 | 85 | 91.9 | -5.3% (active) | 96.9% | 90.2 | 99.7% | 97.8 | – |
| Cc1c(C(N)=O)sc2ncn(CC(=O)NN=C3CCCCC3)c(=O)c12 | 111 | 96.7 | 116 | 104 | 83.8 | 111 | 105 | 111% | 103 | 136 | 103 | 83.5 | 108 | 98.6% | 105% | 165 | 105% | 129 | – |
| Clc1nnc2c3ccccc3ccn12 | 113 | 77.8 | 119 | 98.5 | 103 | 102 | 99.3 | 105% | 102 | 135 | 118 | 97.6 | 97.6 | 104% | 109% | 105 | 106% | – | – |
| COc1cc2ccc(C(C)=O)cc2cc1OC | 99.5 | 81.4 | 104 | 81.8 | – | – | 107 | 111% | 118 | 107 | 109 | – | 101 | – | 95.6% | – | 110% | – | 86 |
| CCN(CC)CC(=O)Nc1c(C)cc(C(=O)NN)cc1C | 94.8 | 99.7 | 89.1 | 88.5 | 105 | 106 | 106 | 96.8% | 94.9 | 73.9 | 103 | 110 | 93.9 | 105% | 100% | 100 | 96.2% | 95.4 | – |
